Data reported in ChEMBL document CHEMBL4513216, “Probing the Open Global Health Chemical Diversity Library for Multistage-Active Starting Points for Next-Generation Antimalarials” (ACS Infect Dis, 2020).
Among all 69,000 compounds or so, about 8,600 (12%) showed an effect of 50% or more. The full list was thinned out, with strong results kept by preference.

Each compound was assayed on Plasmodium berghei (assay: Screen against P. berghei liver stage (PbLuc), transformed with Luciferase, at 10uM). Conditions: tested at 10 uM.
Type: functional, HepG2

Going from `Cc1cc(C(=O)N2CCc3ncc(CN4CCOCC4)n3CC2)no1` to `Cc1cc(C(=O)N2CCN(c3nc4ccccc4s3)CC2)no1`, the INHIBITION rises from 35.8% to 36.8%.

First: Cn1cnnc1C1CCCN(C(=O)COCc2ccccc2)C1 (stereo not given)
Second: Cc1cc(C)nc(C2CCN(C(=O)CCn3nnc4ccccc43)C2)n1 (stereo not given)
The INHIBITION of the first is higher: 45.7% for the first, 22% for the second.

Compared with `O=C1CCN(CCCS(=O)(=O)c2ccc(Cl)cc2)CCN1`, `CC(C)c1nc2c(n1C)CCN(CCCOc1ccc(C#N)cc1)C2` is lower in INHIBITION: 20.6% for the first, -2.53% for the second.

Compared with `CN(C)S(=O)(=O)N1CC[C@]2(O)CCN(c3nc4ccccc4s3)C[C@@H]2C1`, `Cc1ncnc(N2CCCN(c3nc4ccccc4s3)CC2)c1C` is higher in INHIBITION: 11.3% for the first, 89.6% for the second.

First: Cn1nc2c(cc1=O)CN(c1nc3ccccc3s1)CC2
Second: c1ccc2sc(N3CCN(c4ncnc5c4CCC5)CC3)nc2c1
The INHIBITION of the first is lower: -80.7% for the first, 79.9% for the second.

Compared with `c1ccc2sc(N3CCCN(c4ncnc5c4CCNC5)CC3)nc2c1`, `NC(=O)c1cccnc1N1CCN(c2ncnc3c2CCNC3)CC1` is lower in INHIBITION: 74.5% for the first, 31.7% for the second.

Going from `Cc1cccc(CN2CCc3ncnc(N4CCCC4)c3CC2)n1` to `COCC(=O)N1CCCN(c2ncnc3c2CCNCC3)CC1`, the INHIBITION rises from -27.4% to 11.7%.

Going from `COCCCN1CC2(CCCN(CCn3cc(Cl)cn3)C2)CCC1=O` (stereo not given) to `O=C1CCC2(CCNCC2)CN1Cc1nnc2ccccn12`, the INHIBITION rises from 17.4% to 42.1%.

First: CCOC(=O)Cc1csc(NC(=O)c2cc3n(n2)CCCO3)n1
Second: COC(=O)Cn1c(C)cc(=O)n2nc(-c3cccs3)nc12
The INHIBITION of the first is lower: -42.6% for the first, 29.2% for the second.

Compared with `COCCCN(CCOC)Cc1nc2c(cnn2C)c(=O)[nH]1`, `Cc1cccc(CN(Cc2nc3c(cnn3C)c(=O)[nH]2)C2CC2)c1` is lower in INHIBITION: 25.1% for the first, 23.7% for the second.

Compared with `CCN(CC)C(CNCc1cc(F)cc(F)c1)c1ccco1` (stereo not given), `CCN(CC)C(CNCc1ccc(OC)c(F)c1)c1ccco1` (stereo not given) is lower in INHIBITION: 34.1% for the first, -75% for the second.

Compared with `CCN(CC)C(CNS(=O)(=O)c1ccc(C(N)=O)cc1)c1ccco1` (stereo not given), `CCN(CC)C(CNS(=O)(=O)c1ccc(C(C)=O)cc1)c1ccco1` (stereo not given) is lower in INHIBITION: 54.3% for the first, 26.4% for the second.

First: CCN(CC)C(CNCc1ccc(O)cc1)c1ccco1 (stereo not given)
Second: CCN(CC)C(CNS(=O)(=O)c1ccc(C(=O)NC)cc1)c1ccco1 (stereo not given)
The INHIBITION of the first is higher: 77.8% for the first, 12.6% for the second.

Going from `O=C(CCc1ccccn1)N1CCCN(C(=O)CC2CCCC2)CC1` to `CCCC(=O)N1CCC(C(=O)NCCNc2ncccn2)CC1`, the INHIBITION rises from 21.5% to 21.6%.

First: N#Cc1cccc(NC(=O)N2CCC3(CCC(=O)N(C4CC4)C3)CC2)c1
Second: N#Cc1cccc(C(=O)N2CC[C@H]3[C@H]2CCN3CC2CC2)c1
The INHIBITION of the first is higher: 19.5% for the first, 12.4% for the second.

Compared with `COc1ncccc1CN1CC[C@]2(C[C@@H](OCc3ccccn3)CO2)C1`, `CCOC1COC2(CCN(Cc3cccnc3OC)CC2)C1` (stereo not given) is higher in INHIBITION: -3.52% for the first, 18.6% for the second.

Compared with `CCN1CCCC12CCN(Cc1cccnc1OC)CC2`, `COCCN1CCCC12CCN(Cc1cccnc1OC)CC2` is lower in INHIBITION: 42.3% for the first, 26% for the second.

First: COc1ncccc1CN1CCC2(CC1)COCCN2C
Second: COc1ncccc1CN1CCC2(CC1)CC(OCC1CC1)CO2 (stereo not given)
The INHIBITION of the first is higher: 70.4% for the first, 56.4% for the second.

Compared with `Cc1c[nH]c(C2CCCN2C(=O)CCc2c(C)n[nH]c2C)n1` (stereo not given), `Cc1n[nH]c(C)c1CCC(=O)N1CCC(O)(CN2CCN(C)CC2)C1` (stereo not given) is lower in INHIBITION: -0.13% for the first, -15.15% for the second.

Going from `CN(C)C(=O)N1CCN(C(=O)c2ccn3cncc3c2)CC1` to `Cn1cc(CN2CC[C@@H]3[C@@H]2CCN3C(=O)c2cccc(F)c2)cn1`, the INHIBITION falls from 15.1% to 10.1%.

First: O=C(Cn1nnn(-c2cccs2)c1=O)NCC1CCOC1 (stereo not given)
Second: CCN(CC1CCOC1)C(=O)Cn1nnn(-c2cccs2)c1=O (stereo not given)
The INHIBITION of the first is higher: 13.7% for the first, 12.8% for the second.

Going from `O=C(Cn1nnn(-c2cccs2)c1=O)N(CC1CCOC1)C1CC1` (stereo not given) to `O=C(c1ccco1)N1CC[C@H]2[C@H]1CCN2CC1CCOCC1`, the INHIBITION falls from 51.7% to 25%.

First: Nc1ncccc1C(=O)NCc1ccc(Br)cc1
Second: Nc1ncccc1C(=O)NCc1cccc(Br)c1
The INHIBITION of the first is lower: -26.3% for the first, 68.9% for the second.

Going from `COc1cccc(CNC(=O)c2cccnc2N)c1` to `Cc1cccc(CNC(=O)c2cccnc2N)c1`, the INHIBITION rises from 0.207% to 44.1%.

First: Nc1ncccc1C(=O)NCc1cccc(Cl)c1
Second: CC(C)Sc1ncccc1C(=O)NCc1cccc(N(C)C)c1
The INHIBITION of the first is higher: 69.8% for the first, 19.6% for the second.

First: CC(C)N1CC(C(=O)NCc2ccc(S(=O)(=O)N(C)C)cc2)CC1=O (stereo not given)
Second: CN(C)Cc1ccc(CNC(=O)NCC2(C)CCCS2)cc1 (stereo not given)
The INHIBITION of the first is lower: 6% for the first, 49.3% for the second.

Going from `CN1CCC(Cc2cnc(CNC(=O)Cc3cccc(F)c3)cn2)CC1` to `CCc1nnc2n1CCN(C(C(=O)NC1CC1)c1ccc(F)cc1)C2` (stereo not given), the INHIBITION falls from 26.75% to 2.61%.

Compared with `Cc1ccc(NC2COC3(CCN(CC(C)C)CC3)C2)nn1` (stereo not given), `Cc1cc(CN2CCC3(CC2)COC(COc2ccccn2)C3)no1` (stereo not given) is lower in INHIBITION: 46.7% for the first, -19.8% for the second.

Compared with `CN1CCN(Cc2noc(CC3CCc4ccccc43)n2)CC1` (stereo not given), `CN1CCN(Cc2noc(CCc3nc(-c4ccccc4)no3)n2)CC1` is higher in INHIBITION: 42.1% for the first, 74.4% for the second.

Going from `CN1CCC(Cc2noc(CC3CC3)n2)CC1` to `CCCN1CCC(Cc2nc(CN3CCN(C)CC3)no2)CC1`, the INHIBITION rises from 48.8% to 54.4%.

Going from `CCCc1nc(CN2CCN(Cc3noc(CCC)n3)CC2)no1` to `CCCc1nc(CN2CCN(CC(O)c3ccccc3)CC2)no1` (stereo not given), the INHIBITION rises from 17.7% to 34.5%.

Compared with `Cc1noc(C)c1C(=O)N1CCC(n2cccn2)CC1`, `COc1ccc(C(=O)N2CCCC(n3cc(C)cn3)C2)c(F)c1` (stereo not given) is lower in INHIBITION: 19.4% for the first, 2.97% for the second.

Going from `Cc1nc(CN2C(=O)CCC23CCN(c2ncccc2C)CC3)cs1` to `Cc1csc(N2CCN(Cc3ccccn3)CC2C)n1` (stereo not given), the INHIBITION falls from 37.2% to 2.3%.

Compared with `CC(=O)N1CCc2nnc(C3CCCCN3CC3CC3)n2CC1` (stereo not given), `Cc1ccc(C(=O)N2CC[C@H]3[C@H]2CCN3CC2CCOCC2)cn1` is higher in INHIBITION: 3.91% for the first, 57.9% for the second.

First: COCCCNC(=O)Cn1c(C)cc(=O)n2nc(-c3cccs3)nc12
Second: Cc1cc(=O)n2nc(-c3cccs3)nc2n1CC(=O)NC(C)C
The INHIBITION of the first is lower: 49.1% for the first, 67.3% for the second.

First: CSc1ccccc1NC(=O)N1C[C@@H](N(C)C)[C@H](c2ccc(C)cc2)C1
Second: COc1ccc([C@@H]2CN(Cc3ccncc3)C[C@H]2N(C)C)cc1
The INHIBITION of the first is lower: -5.38% for the first, 33% for the second.

Compared with `CCOc1ccc(CN2CC[C@@H]3CC[C@H](C2)N3)cc1CO`, `O=C(c1cccc(Cl)c1)N1CC[C@H]2[C@H]1CCN2CC1CC1` is higher in INHIBITION: 31.2% for the first, 64.9% for the second.

Going from `O=C(c1cscn1)N1CC[C@@H]2[C@@H]1CCN2CC1CCOCC1` to `O=C(c1cscn1)N1CC[C@@H]2[C@@H]1CCN2CC1CCOC1` (stereo not given in full), the INHIBITION rises from -41% to 49.4%.

First: N#Cc1ccc(C(=O)N2CC[C@H]3[C@H]2CCN3CC2CC2)cc1
Second: N#Cc1ccc(C(=O)N2CC[C@H]3[C@H]2CCN3CC2CCOCC2)cc1
The INHIBITION of the first is higher: 27.2% for the first, -13.4% for the second.

Compared with `Cc1ccc(C(=O)N2CC[C@H]3[C@H]2CCN3CC2CCOCC2)cc1F`, `O=C(c1cccc(F)c1)N1CC[C@H]2[C@H]1CCN2CC1CCOCC1` is lower in INHIBITION: 67.2% for the first, 59% for the second.

Going from `O=C(c1cccc(Cl)c1)N1CC[C@H]2[C@H]1CCN2CC1CCOCC1` to `N#Cc1cccc(C(=O)N2CC[C@H]3[C@H]2CCN3CC2CCOCC2)c1`, the INHIBITION rises from 30.1% to 34.6%.

Compared with `O=C(c1ccc(F)cc1)N1CC[C@H]2[C@H]1CCN2CC1CC1`, `O=C(c1ccc(F)cc1)N1CC[C@H]2[C@H]1CCN2CC1CCOCC1` is higher in INHIBITION: -12.2% for the first, 64.9% for the second.

Compared with `COc1ncc(CN(CCCN2CCOCC2)Cc2ccc(C)o2)cn1`, `Cc1n[nH]c(C)c1CCC(=O)N1CCC(O)(CN2CCOCC2)C1` (stereo not given) is higher in INHIBITION: 30.4% for the first, 53.65% for the second.

Going from `CC(C)c1ncc2c(n1)CN(CCCc1nc3ccccc3o1)CC2` to `Cc1csc(N2CCN(Cc3cccnc3)CC2C)n1` (stereo not given), the INHIBITION rises from 40.9% to 61.8%.

Going from `Cc1[nH]ccc1C(=O)N1CCN(C)C2(CCC(=O)N(C)CC2)C1` (stereo not given) to `Cc1n[nH]c(C)c1CC(=O)N1CCC(O)(CN2CCOCC2)C1` (stereo not given), the INHIBITION falls from -2.39% to -23.55%.

First: CC(C)(C)C(=O)NCCn1ccc(-c2ccccn2)n1
Second: CNC(=O)NC(=O)CCSCc1cc(Cl)cc2cccnc12
The INHIBITION of the first is higher: -43.7% for the first, -51.1% for the second.

Compared with `CS(=O)(=O)c1cncnc1C1CCCN(C(=O)Nc2ccc(F)cc2)C1` (stereo not given), `COCC(=O)N1CCc2cccc(S(=O)(=O)N3CCOCC3)c2C1` is higher in INHIBITION: -18.555% for the first, 33.9% for the second.

Going from `CCS(=O)(=O)N1CCN(C(=O)NC(C)C)CC2(CNC(=O)C2)C1` (stereo not given) to `CCCOC(=O)N1CCc2cccc(S(=O)(=O)N3CCOCC3)c2C1`, the INHIBITION rises from 3.25% to 20.3%.

Going from `CC(=O)N1CCC1c1cc(N2CCNC(=O)C2)nc(C)n1` (stereo not given) to `Cc1cnc(CN2CCN(c3nc(C)cs3)C(C)C2)cn1` (stereo not given), the INHIBITION rises from 12.84% to 78.8%.

Going from `Cc1csc(N2CCN(Cc3cscn3)CC2C)n1` (stereo not given) to `Cc1csc(N2CCN(Cc3nccn3C)CC2C)n1` (stereo not given), the INHIBITION falls from 45.9% to 30%.

Compared with `Cc1csc(N2CCN(Cc3cnc(C)s3)CC2C)n1` (stereo not given), `c1nc(N2CCOC(Cn3cncn3)C2)c2cc[nH]c2n1` (stereo not given) is higher in INHIBITION: 21.6% for the first, 33.8% for the second.

Compared with `Cc1ccc(-c2ncc(C(=O)NS(C)(=O)=O)s2)c(C)c1`, `CC(C)NC(=O)N(C)C1CCN(c2ccccc2Cl)C1=O` (stereo not given) is lower in INHIBITION: -2.53% for the first, -6.61% for the second.

Compound `CCOCCC(=O)N1CCc2cccc(S(=O)(=O)N3CCOCC3)c2C1` has an INHIBITION of 53.9%.
